This passage reports activity (Tm shift, normalised) results from PubChem BioAssay AID651658 (Broad Institute, 2012).

Molecules are shown by their SMILES. Screen size: about 340,000 compounds; about 5,100 (1.5%) were called active. What follows is part of a selection rich in actives, with near analogues and random picks from the rest. A number with no mark means an inactive call.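 Rule for the calls: active = mean Tm shift, scaled 0 neutral to 100 positive control, at about 1.3% or above, every replicate too (limit read from the data); inconclusive = no clear call, values can overlap the other calls; inactive = the rest.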

Sequence of Fibroblast growth factor 22 (Homo sapiens) (Q9HCT0 whole entry, looked up): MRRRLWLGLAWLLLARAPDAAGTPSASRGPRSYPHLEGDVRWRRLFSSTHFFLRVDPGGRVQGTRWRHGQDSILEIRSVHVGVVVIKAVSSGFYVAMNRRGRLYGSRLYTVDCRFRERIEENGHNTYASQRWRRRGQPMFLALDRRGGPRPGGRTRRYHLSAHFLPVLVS

This assay concerns the target Fibroblast growth factor 22 (Homo sapiens) (UniProt Q9HCT0). Briefly: binders of human FGF22 protein, primary screen, FGF22 synaptogenesis inhibitor project, biophysical, thermal shift, single point (AID 651658). The conditions noted are these: recombinant FGF22 thermal shift, SYPRO orange fluorescence, at 9.99 µM, stronger effect = higher value.
Take `Cc1ccc(-c2cc(C(=O)N3CCC4(CC3)OCCO4)no2)cc1`: the activity (Tm shift, normalised) was 43.1% (active). With `O=C(Cc1ccccc1)N1CCCCN2[C@H](CO)[C@H](c3ccc(C#Cc4ccccc4)cc3)[C@H]2C1` the figure was -0.682%; with `Cc1cccc(-n2c(C)nc3cc(C(=O)N4CCC5(CC4)OCCO5)ccc32)c1`, 0.173%; with `COC(=O)[C@H]1[C@H](CO)[C@H]2Cn3c(ccc(-c4ccccc4F)c3=O)[C@@H]1N2C(=O)C1CCC1`, 0.081%. As for `C[C@]12CCCCC1=CC(=O)C1C2CC[C@@]2(C)C1C[C@@H](F)[C@@H]2O` (stereo not given in full), the activity (Tm shift, normalised) is 43.1% (active). `COC(=O)[C@H]1[C@H](CO)[C@H]2Cn3c(ccc(-c4cccc(F)c4)c3=O)[C@@H]1N2Cc1ccccc1`: the activity (Tm shift, normalised) is -0.258%.

For `O=C(c1ccccc1)C(O)(CN1CCCCC1)c1ccccc1` (stereo not given), the activity (Tm shift, normalised) was -0.158%. The value for `CC(CC(C#N)(c1ccccc1)c1ccccc1)N1CCCCC1` (stereo not given) was 43.4% (active). On to `c1ccc(C(CN2CCCCC2)c2ccccc2)cc1`, for which the activity (Tm shift, normalised) is -0.37%. On to `O=C(c1ccccc1[N+](=O)[O-])N1CCC2(CC1)OCCO2`, for which the activity (Tm shift, normalised) is -0.032%. The value for `C/C=C/c1ccc(C2[C@@H]3CN(Cc4cncnc4)C[C@H]2N3)cc1` (stereo not given in full) was -0.323% [percent of sucrose octasulfate shift, DMSO zero]; that for `CCN(CC)C(=O)[C@@H]1C=C2c3cccc4[nH]c(Br)c(c34)C[C@H]2N(C)C1` was 0.114%.

`C[C@]12CCC3C(CC[C@H]4[C@H](O)[C@H](O)CC[C@]34C)C1CCC2=O` (stereo not given in full): the activity (Tm shift, normalised) is 42.7%. With `CC=C(C)C(=O)OC1CCN2CC=C(COC(=O)C(O)(C(C)OC)C(C)(C)O)C12` (stereo not given) the figure was 43.1% (active); with `COc1cccc(-c2ccc3n(c2=O)C[C@@H]2[C@@H](CO)[C@H](C(=O)O)[C@H]3N2C(=O)c2cnccn2)c1`, -0.051%. Take `COC(=O)[C@@H]1[C@@H](CO)[C@@H]2Cn3c(ccc(C4=CCCCC4)c3=O)[C@H]1N2CC1CC1`: the activity (Tm shift, normalised) is 0.126%. With `C/C=C/c1ccc(C2[C@@H]3CN(S(C)(=O)=O)C[C@H]2N3)cc1` (stereo not given in full), the activity (Tm shift, normalised) was 0.016% [percent of sucrose octasulfate shift, DMSO zero].

For the molecule `O=C(O)[C@H]1[C@H](CO)[C@H]2Cn3c(ccc(-c4ccccc4)c3=O)[C@@H]1N2S(=O)(=O)c1ccccc1F`, the activity (Tm shift, normalised) was 0.019%. For `COC(=O)[C@@H]1[C@@H](CO)[C@@H]2Cn3c(ccc(-c4ccc(F)cc4)c3=O)[C@H]1N2C(C)=O`, the activity (Tm shift, normalised) is -0.001%. For the molecule `COc1cccc(-c2ccc3n(c2=O)C[C@H]2[C@H](CO)[C@@H](C(=O)O)[C@@H]3N2C(=O)c2cnccn2)c1`, the activity (Tm shift, normalised) is -0.009%.
